Screen size: about 5,500 compounds; about 2,000 (36%) were called active. Another 18% or so got no clear call; they are omitted. Some of the results follow. Unmarked numbers belong to inactive results. Rule as the data show it: active = normalized growth mostly below about 0.91 (no sharp cut-off); inconclusive = no clear call, values can overlap the other calls; inactive = mostly above about 0.92.
Assay: chemical genetic growth profiling, strain panel (AID 1159580);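 also: tested at 20 µM; growth read once vehicle control cultures reached saturation at 30 °C; 1 = growth at the plate median or of vehicle wells; lower values mean less growth of the strain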
Settings: growth OD

Cc1onc(-c2c(Cl)cccc2Cl)c1C(=O)N[C@@H]1C(=O)N2[C@@H]1SC(C)(C)[C@@H]2C(=O)O
normalized growth (S. cerevisiae deletion strains, locus YJR066W, strain TOR1, active compounds read low): 0.946 | normalized growth (S. cerevisiae deletion strains, locus YJR075W, strain HOC1, active compounds read low): 1.02 | normalized growth (S. cerevisiae deletion strains, locus YKL009W, strain mrt4, active compounds read low): 0.986 | normalized growth (S. cerevisiae deletion strains, locus YKL068W, active compounds read low): 1.01 | normalized growth (S. cerevisiae deletion strains, locus YKL085W, strain MDH1 (second series), active compounds read low): 0.999 | normalized growth (S. cerevisiae deletion strains, locus YKL085W, strain MDH1, active compounds read low): 0.999 | normalized growth (S. cerevisiae deletion strains, locus YKL160W, strain elf1, active compounds read low): 0.982 | normalized growth (S. cerevisiae deletion strains, locus YKL190W, strain CNB1, active compounds read low): 1.01 | normalized growth (S. cerevisiae deletion strains, locus YKR001C, strain vps1, active compounds read low): 1 | normalized growth (S. cerevisiae deletion strains, locus YKR026C, strain gcn3, active compounds read low): 1.47 [resistant] (active) | normalized growth (S. cerevisiae deletion strains, locus YKR091W, strain srl3, active compounds read low): 1 | normalized growth (S. cerevisiae deletion strains, locus YLL001W, strain dnm1, active compounds read low): 0.962 | normalized growth (S. cerevisiae deletion strains, locus YLL026W, active compounds read low): 1 | normalized growth (S. cerevisiae deletion strains, locus YLL041C, strain sdh2, active compounds read low): 0.987 | normalized growth (S. cerevisiae deletion strains, locus YLR027C, strain aat2, active compounds read low): 0.991 | normalized growth (S. cerevisiae deletion strains, locus YLR039C, strain RIC1, active compounds read low): 1.03 | normalized growth (S. cerevisiae deletion strains, locus YLR058C, strain SHM2, active compounds read low): 1.02 | normalized growth (S. cerevisiae deletion strains, locus YLR102C, strain apc9, active compounds read low): 0.994 | normalized growth (S. cerevisiae deletion strains, locus YLR113W, strain HOG1, active compounds read low): 1.06 | normalized growth (S. cerevisiae deletion strains, locus YLR221C, strain rsa3, active compounds read low): 1.05 | normalized growth (S. cerevisiae deletion strains, locus YLR258W, strain gsy2, active compounds read low): 1.02 | normalized growth (S. cerevisiae deletion strains, locus YLR262C, strain YPT6 (second series), active compounds read low): 0.961 | normalized growth (S. cerevisiae deletion strains, locus YLR262C, strain YPT6, active compounds read low): 1.02 | normalized growth (S. cerevisiae deletion strains, locus YLR268W, strain sec22, active compounds read low): 0.987 | normalized growth (S. cerevisiae deletion strains, locus YLR320W, strain mms22, active compounds read low): 1.06 | normalized growth (S. cerevisiae deletion strains, locus YLR330W, strain CHS5, active compounds read low): 1.02 | normalized growth (S. cerevisiae deletion strains, locus YLR342W, strain FKS1 (second series), active compounds read low): 1.04 | normalized growth (S. cerevisiae deletion strains, locus YLR342W, strain FKS1, active compounds read low): 0.979 | normalized growth (S. cerevisiae deletion strains, locus YLR357W, strain rsc2, active compounds read low): 0.98 | normalized growth (S. cerevisiae deletion strains, locus YLR370C, strain arc18, active compounds read low): 1.01 | normalized growth (S. cerevisiae deletion strains, locus YLR371W, strain rom2, active compounds read low): 0.985 | normalized growth (S. cerevisiae deletion strains, locus YLR384C, strain iki3, active compounds read low): 0.977 | normalized growth (S. cerevisiae deletion strains, locus YLR418C, strain cdc73, active compounds read low): 0.946 | normalized growth (S. cerevisiae deletion strains, locus YML016C, strain PPZ1, active compounds read low): 1.02 | normalized growth (S. cerevisiae deletion strains, locus YML032C, strain rad52, active compounds read low): 0.987 | normalized growth (S. cerevisiae deletion strains, locus YML120C, strain ndi1, active compounds read low): 0.99 | normalized growth (S. cerevisiae deletion strains, locus YML124C, strain tub3, active compounds read low): 0.985 | normalized growth (S. cerevisiae deletion strains, locus YMR058W, strain fet3, active compounds read low): 1.01 | normalized growth (S. cerevisiae deletion strains, locus YMR078C, strain ctf18, active compounds read low): 0.991 | normalized growth (S. cerevisiae deletion strains, locus YMR125W, strain sto1, active compounds read low): 0.951 | normalized growth (S. cerevisiae deletion strains, locus YMR129W, active compounds read low): 0.997 | normalized growth (S. cerevisiae deletion strains, locus YMR205C, strain PFK2, active compounds read low): 0.984 | normalized growth (S. cerevisiae deletion strains, locus YMR223W, strain ubp8, active compounds read low): 0.973 | normalized growth (S. cerevisiae deletion strains, locus YMR231W, strain pep5, active compounds read low): 0.985 | normalized growth (S. cerevisiae deletion strains, locus YMR307W, strain GAS1, active compounds read low): 1.02 | normalized growth (S. cerevisiae deletion strains, locus YNL067W, strain RPL9B, active compounds read low): 1 | normalized growth (S. cerevisiae deletion strains, locus YNL071W, strain lat1, active compounds read low): 0.998 | normalized growth (S. cerevisiae deletion strains, locus YNL128W, strain TEP1, active compounds read low): 1.01 | normalized growth (S. cerevisiae deletion strains, locus YNL183C, strain NPR1, active compounds read low): 1 | normalized growth (S. cerevisiae deletion strains, locus YNL209W, strain ssb2, active compounds read low): 1.02 | normalized growth (S. cerevisiae deletion strains, locus YNL233W, strain BNI4, active compounds read low): 0.997 | normalized growth (S. cerevisiae deletion strains, locus YNL248C, strain rpa49, active compounds read low): 1.03 | normalized growth (S. cerevisiae deletion strains, locus YNL250W, strain rad50, active compounds read low): 0.989 | normalized growth (S. cerevisiae deletion strains, locus YNL271C, strain bni1, active compounds read low): 0.98 | normalized growth (S. cerevisiae deletion strains, locus YNL298W, strain CLA4, active compounds read low): 0.999 | normalized growth (S. cerevisiae deletion strains, locus YNL307C, strain MCK1, active compounds read low): 0.987 | normalized growth (S. cerevisiae deletion strains, locus YNL322C, strain KRE1 (second series), active compounds read low): 0.965 | normalized growth (S. cerevisiae deletion strains, locus YNL322C, strain KRE1, active compounds read low): 1.01 | normalized growth (S. cerevisiae deletion strains, locus YNR049C, strain mso1, active compounds read low): 0.991 | normalized growth (S. cerevisiae deletion strains, locus YNR052C, strain pop2, active compounds read low): 0.997 | normalized growth (S. cerevisiae deletion strains, locus YOL006C, strain TOP1, active compounds read low): 1.03 | normalized growth (S. cerevisiae deletion strains, locus YOL012C, strain htz1): 1.88 | normalized growth (S. cerevisiae deletion strains, locus YOL147C, strain pex11, active compounds read low): 0.987 | normalized growth (S. cerevisiae deletion strains, locus YOR001W, strain rrp6, active compounds read low): 0.972 | normalized growth (S. cerevisiae deletion strains, locus YOR061W, strain CKA2, active compounds read low): 1.03 | normalized growth (S. cerevisiae deletion strains, locus YOR069W, strain VPS5, active compounds read low): 1.02 | normalized growth (S. cerevisiae deletion strains, locus YOR070C, strain gyp1, active compounds read low): 1.01 | normalized growth (S. cerevisiae deletion strains, locus YOR080W, strain dia2, active compounds read low): 0.967 | normalized growth (S. cerevisiae deletion strains, locus YOR083W, strain WHI5, active compounds read low): 0.964 | normalized growth (S. cerevisiae deletion strains, locus YOR106W, strain vam3, active compounds read low): 0.957 | normalized growth (S. cerevisiae deletion strains, locus YOR136W, strain idh2, active compounds read low): 0.988 | normalized growth (S. cerevisiae deletion strains, locus YOR144C, strain elg1, active compounds read low): 0.989 | normalized growth (S. cerevisiae deletion strains, locus YOR184W, strain ser1, active compounds read low): 0.978 | normalized growth (S. cerevisiae deletion strains, locus YOR231W, strain MKK1, active compounds read low): 1.06 | normalized growth (S. cerevisiae deletion strains, locus YOR265W, strain rbl2, active compounds read low): 0.985 | normalized growth (S. cerevisiae deletion strains, locus YOR270C, strain vph1, active compounds read low): 0.995 | normalized growth (S. cerevisiae deletion strains, locus YOR290C, strain snf2, active compounds read low): 1.03 | normalized growth (S. cerevisiae deletion strains, locus YOR316C, strain cot1, active compounds read low): 0.998 | normalized growth (S. cerevisiae deletion strains, locus YPL051W, strain arl3, active compounds read low): 1.01 | normalized growth (S. cerevisiae deletion strains, locus YPL078C, strain atp4, active compounds read low): 0.951 | normalized growth (S. cerevisiae deletion strains, locus YPL106C, strain sse1, active compounds read low): 0.964 | normalized growth (S. cerevisiae deletion strains, locus YPL240C, strain hsp82, active compounds read low): 0.998 | normalized growth (S. cerevisiae deletion strains, locus YPL241C, strain CIN2, active compounds read low): 1.02 | normalized growth (S. cerevisiae deletion strains, locus YPL256C, strain CLN2, active compounds read low): 1.04 | normalized growth (S. cerevisiae deletion strains, locus YPR119W, strain clb2, active compounds read low): 0.99 | normalized growth (S. cerevisiae deletion strains, locus YPR141C, strain kar3, active compounds read low): 1 | normalized growth (S. cerevisiae deletion strains, locus YPR163C, strain tif3, active compounds read low): 0.998 | normalized growth (S. cerevisiae deletion strains, locus YPR167C, strain met16, active compounds read low): 0.985 | normalized growth (S. cerevisiae deletion strains, strain wtn01, active compounds read low): 0.97 | normalized growth (S. cerevisiae strains, strain wild type, active compounds read low): 1.02
